High-throughput results as filed in PubChem BioAssay.
Compounds with a hit are over-represented: about 3.1% of the library has one in this group of screens.
D3 ag: D3 dopamine receptor (human) agonism | max activation, % | P35462 | AID 652048 | D3R DiscoveRx beta-arrestin cells, luminescence, 90 min | 410,000 tested, 0.58% active; in the data active means max activation above about 30%; further: 0% is about no effect
Target sequence (P35462 whole entry, looked up): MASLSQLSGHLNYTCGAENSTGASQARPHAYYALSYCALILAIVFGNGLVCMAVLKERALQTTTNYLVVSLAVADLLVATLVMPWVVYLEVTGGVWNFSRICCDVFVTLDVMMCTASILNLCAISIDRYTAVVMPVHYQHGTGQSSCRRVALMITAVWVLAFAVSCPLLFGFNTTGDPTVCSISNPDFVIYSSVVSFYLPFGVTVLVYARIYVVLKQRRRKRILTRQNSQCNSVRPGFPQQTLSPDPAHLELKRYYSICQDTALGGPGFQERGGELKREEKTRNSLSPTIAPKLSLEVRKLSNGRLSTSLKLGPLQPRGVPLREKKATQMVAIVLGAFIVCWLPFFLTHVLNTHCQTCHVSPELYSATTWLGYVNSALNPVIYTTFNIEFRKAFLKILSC
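Agonist-mode cell screen: cells plated at 1500/well and incubated overnight at 37 °C, then exposed to library compounds for 90 min at 37 °C. Detection reagent was added for 30–60 min at room temperature, and luminescence was read.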
uPA surface inh: cell surface uPA generation inhibition; Potency, µM (highest dose often 38.3 µM), inactives show top-dose activity change, negative = inhibition, most hits filed as inhibitors; 330,000 tested, 0.31% active; cell surface uPA generation assay, qHTS; active means well fitted inhibition curve with a large enough effect; inconclusive means small, poorly fitted or top-dose-only effect; inactive means no such curve, though single readings can be large or run the other way; tested in mouse RAW 264.7 cells; further: potency means the concentration at half of the fitted maximal effect; on the % scale 0 is the no-effect control and ±100 the full control effect; nearly all actives have a fitted effect of over 55% in size
RGS4 inh: human RGS4 inhibition; P49798; Transcreener GDP fluorescence polarization, RGS4-accelerated GTP hydrolysis; Potency, µM (top dose mostly 114 µM), inactives show top-dose activity change, negative = inhibition, usual class: inhibitors; 390,000 tested, 0.039% active; AID 504845; active means well fitted inhibition curve with a large enough effect; inconclusive means small, poorly fitted or top-dose-only effect; inactive means no such curve, though single readings can be large or run the other way; further: potency means the concentration at half of the fitted maximal effect; on the % scale 0 is the no-effect control and ±100 the full control effect; nearly all actives have a fitted effect of over 75% in size
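MLSMR compounds (23 nl, pin-transferred) preincubated 10 min at room temperature with a 500nM (2x) first reagent, then RGS4 at 900nM (2x) plus Transcreener GDP mix added; fluorescence polarization (620/688 nm) read before and after 90 min at 30 °C.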
D3 antag: blocks the human D3 dopamine receptor; P35462; 360,000 tested, 2.5% active; D3R cells, DiscoveRx beta-arrestin luminescence, antagonist mode; hits give low values; max response, negative = inhibition, %; in the data active means max response below about -50%; inconclusive means no clear call, values can overlap the other calls; further: on the % scale 0 is the no-effect control and ±100 the full control effect
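Cells expressing the human receptor were seeded at 1500 cells/well, incubated overnight at 37 degrees C in 5% CO2, then exposed to library compounds with dopamine controls for 90 minutes at 37 degrees C before luminescent detection.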
Numbers without * were called inactive; ! = not active in a repeat; [ ] = dose if it differs, or a comment.

`CC1Oc2cc3c(-c4c(O)cc(O)c5c(O)c6c(cc45)OC(C)C(C)C6=O)c(O)cc(O)c3c(O)c2C(=O)C1C` (configuration not stated) gave D3 ag -50, uPA surface inh 5.6µM*, RGS4 inh inconclusive and D3 antag inconclusive.
Screening O=C(Cc1c(O)c2ccccc2oc1=O)c1ccc(F)cc1 returned D3 ag -3, uPA surface inh 5%, RGS4 inh inconclusive and D3 antag 1.
`O=C(NCCN1CCC2(CC1)C(=O)NCN2c1cccc(F)c1)c1ccc2ccccc2c1` gave D3 ag -11 and D3 antag -89*.
Screening NCC[C@H](O)C(=O)N[C@@H]1C[C@H](N)[C@@H](O[C@H]2O[C@H](CN)[C@@H](O)[C@H](O)[C@H]2N)[C@H](O[C@@H]2O[C@H](CO)[C@@H](O)[C@H]2O)[C@H]1O returned D3 ag 6.
For C=CCN1CC[C@]23c4c5ccc(O)c4OC2C(O)C=CC3[C@H]1C5 (some centres not stated) the results were D3 ag -95, uPA surface inh 0%, RGS4 inh 4% and D3 antag -110*.
For COc1ccccc1N1CCN(Cc2cccc(Br)c2)CC1 the results were D3 ag -21, uPA surface inh 9%, RGS4 inh -9% and D3 antag -100*.
O=c1oc(Cl)c(Cl)c2ccccc12 was read as D3 ag -36, uPA surface inh -4%, RGS4 inh 11µM*! and D3 antag -74*.
For CCOP(=O)(OCC)C(NC(=O)c1ccc(Cl)cc1)=C(Cl)Cl the results were D3 ag -2, uPA surface inh -6%, RGS4 inh 15% and D3 antag 11.
`COCC1CCCCN1C(=O)c1ccc(OC)c(OC2CCN(C(C)C)CC2)c1` (configuration not stated) gave D3 ag -3, uPA surface inh inconclusive, RGS4 inh -30% and D3 antag -3.
For C[C@]12CC[C@H]3[C@@H](CCC4=CC(=O)CC[C@@H]43)[C@@H]1CC[C@@H]2OC(=O)CCc1ccccc1 the results were D3 ag 14.
Screening S=C(SSC(=S)N1CCCCC1)N1CCCCC1 returned D3 ag -21.
For O=C(O)[C@H]1[C@H]2CN[C@H](C(=O)O)[C@H]21 the results were RGS4 inh 6µM*.
CC1(C)N(O)C(c2ccc(C(=O)O)cc2)=[N+]([O-])C1(C)C was read as RGS4 inh inactive.
C[C@@H]([C@@H](O)c1ccccc1)N(C)C(=O)Cc1ccccc1 was read as D3 ag -3, uPA surface inh 3%, RGS4 inh 4% and D3 antag 6.
For C=C1C(=O)O[C@H]2[C@H]1[C@H](OC(=O)CC(=O)O[C@@H]1C[C@@H](C)[C@@H]3C=CC(=O)[C@@]3(C)[C@H]3OC(=O)C(=C)[C@H]13)C[C@@H](C)[C@H]1C=CC(=O)[C@]12C the results were D3 ag -5, uPA surface inh inconclusive, RGS4 inh inconclusive and D3 antag -13.
For CN(C)CCc1c[nH]c2cccc(OP(=O)(O)O)c12 the results were D3 ag 7.
`CCCCC[C@@H](/C=C/C1C(=O)C=C[C@H]1C/C=C\CCCC(=O)O)OC(C)=O` (some centres not stated) gave D3 ag 6, uPA surface inh inconclusive, RGS4 inh -26% and D3 antag 35.
Screening CC(=O)O[C@H]1C(=O)[C@@]2(C)C([C@H](OC(=O)c3ccccc3)[C@]3(O)C[C@H](OC(=O)[C@H](O)[C@@H](NC(=O)Cc4ccccc4)c4ccccc4)C(C)=C1C3(C)C)[C@]1(OC(C)=O)CO[C@@H]1C[C@@H]2O (some centres not stated) returned D3 ag -9, uPA surface inh inconclusive, RGS4 inh 8% and D3 antag -50*.
CCOC(=O)NC(C)(C)Cc1ccc(Cl)cc1 was read as D3 ag -1.
For COc1ccc(Br)cc1CN1CCN(CCO)CC1 the results were D3 ag -32, uPA surface inh 10%, RGS4 inh 17% and D3 antag -87*.
For CCN(CC)CCN=Cc1c(O)n(C2CCCCCC2)c(=O)[nH]c1=O the results were D3 ag 39*, uPA surface inh -1%, RGS4 inh -8% and D3 antag 0.
CS(=O)(=O)c1ccc(C2=C(CNC(=O)c3ccc([N+](=O)[O-])cc3)[C@H]3CC[C@@H](C2)N3Cc2ccccc2)cc1 was read as D3 ag -8 and D3 antag -86*.
Screening COc1ccc(CNC(=O)C[C@H]2C[C@H](C(=O)N3CCCCC3)[C@@]3(CCc4ccccc4)c4[nH]c5ccc(Cl)cc5c4CCN3C2=O)cc1OC returned D3 ag -23, uPA surface inh inconclusive, RGS4 inh -19% and D3 antag -28.
